Here are results for 15 sequences from the supplement of paper PMC12645437, “Orthogonal IMiD-Degron Pairs Induce Selective Protein Degradation in Cells” (ACS Chemical Biology, 2025).

In the experiment the target is T1, CRBN, Q96SW2.
T1 chain: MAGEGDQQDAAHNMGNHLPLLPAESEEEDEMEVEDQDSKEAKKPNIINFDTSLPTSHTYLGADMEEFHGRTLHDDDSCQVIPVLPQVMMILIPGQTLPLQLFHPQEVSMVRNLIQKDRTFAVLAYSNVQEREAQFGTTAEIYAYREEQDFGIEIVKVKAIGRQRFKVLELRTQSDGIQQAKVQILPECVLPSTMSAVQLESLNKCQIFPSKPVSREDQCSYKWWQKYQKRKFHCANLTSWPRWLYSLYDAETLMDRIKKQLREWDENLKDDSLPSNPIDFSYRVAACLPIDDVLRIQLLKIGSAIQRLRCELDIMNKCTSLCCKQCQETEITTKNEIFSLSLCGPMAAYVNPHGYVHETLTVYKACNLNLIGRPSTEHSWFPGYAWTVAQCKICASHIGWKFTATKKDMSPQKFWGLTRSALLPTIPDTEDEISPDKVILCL
Kind of experiment: log2 fold change of degron read counts, EGFP-low vs EGFP+ sorted cells (limma voom), compound-induced degradation; higher = more compound-induced degradation of the degron-EGFP fusion; degrons are variants of IKZF1/3 zinc finger 2; compound dose not given here. Particulars: Jurkat, 18 h.

[1] abbreviates: compound: compound 19 (5-tert-butyl-thalidomide).
[2] abbreviates: compound: compound 22 (5-morpholino-thalidomide).
[3] abbreviates: compound: compound 33 (diphenyl IMiD analogue).

Whole data set: some 8,300 sequences, median “log2 fold change of degron read counts, EGFP-low vs EGFP+ sorted cells (limma voom), compound-induced degradation” near -1.1, cut for the highest 2% near 3.2. Many of the other results were omitted from the sample, so the highest values are more common in it than they were.
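Also: pooled lentiviral library of zinc finger degron-EGFP fusions in mCherry-positive Jurkat cells, FACS-sorted after compound exposure, with degron abundance counted by next-generation sequencing.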

In the case of FICDICGARFTQKGNLLRHIKL [46F_47I_49D_50I_52G_53A_54R_55F_67L_, Q9UKT9], the “log2 fold change of degron read counts” value was -0.557 under setting [1], 1.75 under setting [2], 0.63 under setting [3] and 1.41 (compound: thalidomide).

As to FGCNVCGAWFTQKGNLLRHIKL [46F_47G_49N_50V_52G_53A_54W_55F_67L_, Q9UKT9], the “log2 fold change of degron read counts” value is, setting by setting: under setting [1], -1.56; under setting [2], -2; under setting [3], -0.753; (compound: thalidomide) -1.74.

For the sequence FFCDICGAYFTQKGNLLRHIKL [46F_47F_49D_50I_52G_53A_54Y_55F_67L_, Q9UKT9], the “log2 fold change of degron read counts” value is, setting by setting: under setting [1], 2.55; under setting [2], 1.36; under setting [3], -0.119; (compound: thalidomide) -1.9.

Take FWCPICGAGFTQKGNLLRHIKL [46F_47W_49P_50I_52G_53A_54G_55F_67L_, Q9UKT9]: the “log2 fold change of degron read counts” value is, setting by setting: under setting [1], 3.3; under setting [2], 2.73; under setting [3], 1.87; (compound: thalidomide) 0.518.

With FGCPICGAGFTQKGNLLRHIKL [46F_47G_49P_50I_52G_53A_54G_55F_67L_, Q9UKT9], the “log2 fold change of degron read counts” value runs as follows: under setting [1], 3.28; under setting [2], 1.32; under setting [3], 2.32; (compound: thalidomide) 0.446.

As to FVCPICGAGFTQKGNLLRHIKL [46F_47V_49P_50I_52G_53A_54G_55F_67L_, Q9UKT9], the “log2 fold change of degron read counts” value came out at 1.09 under setting [1], 3.08 under setting [2], 2.04 under setting [3] and 2.98 (compound: thalidomide).

Regarding FTCPICGAGFTQKGNLLRHIKL [46F_47T_49P_50I_52G_53A_54G_55F_67L_, Q9UKT9], the “log2 fold change of degron read counts” value is, setting by setting: under setting [1], 1.55; under setting [2], 2.19; under setting [3], 2.35; (compound: thalidomide) 2.4.

For the sequence FQCPICGAGFTQKGNLLRHIKL [46F_47Q_49P_50I_52G_53A_54G_55F_67L_, Q9UKT9], the “log2 fold change of degron read counts” value under setting [1] is 2.39, the “log2 fold change of degron read counts” value under setting [2] was found to be 2.05, the “log2 fold change of degron read counts” value under setting [3] came out at 1.77 and the “log2 fold change of degron read counts” value (compound: thalidomide) was determined as 3.69.

Regarding FLCPICGAGFTQKGNLLRHIKL [46F_47L_49P_50I_52G_53A_54G_55F_67L_, Q9UKT9], the “log2 fold change of degron read counts” value by setting is: under setting [1], 1.86; under setting [2], 0.187; under setting [3], 1.6; (compound: thalidomide) 1.01.

FYCPICGAGFTQKGNLLRHIKL [46F_47Y_49P_50I_52G_53A_54G_55F_67L_, Q9UKT9]: the “log2 fold change of degron read counts” value under setting [1] was 2.99, the “log2 fold change of degron read counts” value under setting [2] was 2.02, the “log2 fold change of degron read counts” value under setting [3] turned out to be 2.1 and the “log2 fold change of degron read counts” value (compound: thalidomide) is -0.123.

With FSCPICGAGFTQKGNLLRHIKL [46F_47S_49P_50I_52G_53A_54G_55F_67L_, Q9UKT9], the “log2 fold change of degron read counts” value under setting [1] was found to be 2.83, the “log2 fold change of degron read counts” value under setting [2] is 1.27, the “log2 fold change of degron read counts” value under setting [3] amounted to 1.76 and the “log2 fold change of degron read counts” value (compound: thalidomide) worked out at 0.755.

As to FKCPICGAGFTQKGNLLRHIKL [46F_47K_49P_50I_52G_53A_54G_55F_67L_, Q9UKT9], the “log2 fold change of degron read counts” value was 2.08 under setting [1], -0.359 under setting [2], -0.702 under setting [3] and 0.6 (compound: thalidomide).

Consider FRCPICGAGFTQKGNLLRHIKL [46F_47R_49P_50I_52G_53A_54G_55F_67L_, Q9UKT9], for which the “log2 fold change of degron read counts” value runs as follows: under setting [1], 2.23; under setting [2], 1.8; under setting [3], 2.28; (compound: thalidomide) 1.55.

Turning to FDCPICGAGFTQKGNLLRHIKL [46F_47D_49P_50I_52G_53A_54G_55F_67L_, Q9UKT9], the “log2 fold change of degron read counts” value runs as follows: under setting [1], 2.33; under setting [2], -0.146; under setting [3], 0.564; (compound: thalidomide) 1.11.

Consider FACPICGAGFTQKGNLLRHIKL [46F_47A_49P_50I_52G_53A_54G_55F_67L_, Q9UKT9], for which the “log2 fold change of degron read counts” value reads like this: under setting [1], 3.61; under setting [2], 1.67; under setting [3], 0.663; (compound: thalidomide) 0.803.
